The values that follow come from PubChem BioAssay (Tox21).

SMILES strings stand for the structures. Several values for one entry are separate records, joined by “and”; a condition that tells them apart may be missing. Identical values can stand only once. Activity calls are given as the source filed them. Unless noted, calls come from the whole dose curve; as a rule, active = well fitted curve in the direction sought with a large enough effect in the repeat runs; inconclusive = weak or mixed curves; inactive = no such curve, though single readings can be large; an effect the other way counts as inactive or inconclusive.

A short description of assay [1]: qHTS assay to identify small molecule antagonists of the glucocorticoid receptor (GR) signaling pathway - cell viability counter screen (AID 720693). Note: nearly all actives have a fitted effect of over 55% in size. Note: potency is the fitted concentration of half-maximal effect. A general note: qHTS replaces the single test concentration by a dilution series.
Assay [2] in a line: qHTS assay for identifying genotoxic compounds that show differential cytotoxicity against isogenic chicken DT40 cell lines with known DNA damage response pathways - wild type cell line (AID 743012). Note: nearly all actives have a fitted effect of over 60% in size. Note: potency is the fitted concentration of half-maximal effect. In short, it runs like this:
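Cells (DT40 wild type, 300/well) are treated with DMSO-dissolved compounds after a ~0.5 h pre-incubation and kept 40 h at 37 C/5% CO2. Viability is then measured by CellTiter-Glo luminescence following 30 min at room temperature.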

A short description of assay [3]: qHTS assay to identify small molecule antagonists of the androgen receptor (AR) signaling pathway - cell viability counter screen (AID 743033; note: nearly all actives have a fitted effect of over 45% in size; note: potency is the fitted concentration of half-maximal effect).
A short description of assay [4]: qHTS assay to identify small molecule antagonists of the androgen receptor (AR) signaling pathway using the MDA cell line - cell viability counter screen (AID 743041; note: nearly all actives have a fitted effect of over 45% in size; note: potency is the fitted concentration of half-maximal effect). The method in brief: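 Same-well cytotoxicity was assessed by CellTiter-Fluor in MDA-kb2 AR-luc cells after 16 h of compound treatment under R1881 agonism.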
Assay [5] is described as follows: qHTS assay to identify small molecule antagonists of the thyroid receptor (TR) signaling pathway (AID 743065). Note: nearly all actives have a fitted effect of over 55% in size. Note: potency is the fitted concentration of half-maximal effect. The method in brief:
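GH3.TRE-Luc rat pituitary cells (two TREs driving luciferase) were dosed with compound, then stimulated with 1 nM T3 (final) for 23.5 h at 37 C. ONE-Glo luminescence was the read-out, with CellTiter-Fluor fluorescence as the cytotoxicity counter-screen.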

Assay [6] relates to thyroid hormone receptor (rat, GH3 cells). Description: qHTS assay to identify small molecule agonists of the thyroid receptor (TR) signaling pathway (AID 743066; calls by dose curve).
The target in assay [7] is Estrogen receptor (Homo sapiens) (UniProt P03372). In words: qHTS assay to identify small molecule antagonists of the estrogen receptor alpha (ER-alpha) signaling pathway (AID 743069; active = well fitted curve in the direction sought with a large enough effect in the signal ratio in the repeat runs, not every such curve was filed as active; inconclusive = weak or mixed curves, or effect the other way; inactive = no such curve, though single readings can be large or run the other way; the % refers to the signal ratio; note: potency is the fitted concentration of half-maximal effect). In short, it runs like this:
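Reporter cells (ER-alpha-bla, HEK293 background) are conditioned overnight in stripped-serum medium (2% charcoal-stripped FBS). Compound and 17beta-estradiol exposure runs 18 hr at 37C, 5% CO2.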

The nature of assay [8]: qHTS assay to identify small molecule antagonists of the estrogen receptor alpha (ER-alpha) signaling pathway - cell viability counter screen (AID 743074; calls by dose curve;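 note: HEK293 cells carrying ER-alpha-UAS-bla reporter stimulated with 17beta-estradiol; nearly all actives have a fitted effect of over 45% in size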; note: potency is the fitted concentration of half-maximal effect).
The target in assay [9] is Estrogen receptor (Homo sapiens) (UniProt P03372). In words: qHTS assay to identify small molecule agonists of the estrogen receptor alpha (ER-alpha) signaling pathway (AID 743075; calls by dose curve;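 note: HEK293 GripTite cells with ER-alpha and UAS-driven beta-lactamase reporter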; note: potency is the fitted concentration of half-maximal effect). The settings on record: HEK293 ER-alpha-UAS-bla, beta-lactamase FRET ratio, 18 h; activation: at 70.1 µM (top of the series).
Estrogen receptor (Homo sapiens), sequence (P03372 whole entry, looked up): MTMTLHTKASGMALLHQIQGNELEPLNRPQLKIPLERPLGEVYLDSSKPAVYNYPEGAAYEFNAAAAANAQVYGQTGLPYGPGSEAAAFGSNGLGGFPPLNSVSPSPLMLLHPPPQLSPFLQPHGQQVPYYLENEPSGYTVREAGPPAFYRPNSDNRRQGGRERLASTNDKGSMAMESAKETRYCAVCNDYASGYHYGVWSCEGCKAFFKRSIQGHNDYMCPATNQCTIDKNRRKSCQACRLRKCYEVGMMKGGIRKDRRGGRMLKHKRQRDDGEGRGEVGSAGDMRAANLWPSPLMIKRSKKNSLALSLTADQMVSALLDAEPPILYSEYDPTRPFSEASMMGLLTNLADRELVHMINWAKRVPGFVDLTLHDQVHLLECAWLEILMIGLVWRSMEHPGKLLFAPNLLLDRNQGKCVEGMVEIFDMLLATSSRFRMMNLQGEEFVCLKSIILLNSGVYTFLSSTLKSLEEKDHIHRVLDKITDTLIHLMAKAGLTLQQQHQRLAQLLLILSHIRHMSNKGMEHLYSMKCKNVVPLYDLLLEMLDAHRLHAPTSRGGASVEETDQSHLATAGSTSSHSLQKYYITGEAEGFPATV
For assay [10] the target is unchanged. In words: qHTS assay to identify small molecule agonists of the estrogen receptor alpha (ER-alpha) signaling pathway using the BG1 cell line (AID 743079). Note: nearly all actives have a fitted effect of over 20% in size. Note: potency is the fitted concentration of half-maximal effect. The following applies: BG1Luc4E2 cells, ERE-luciferase agonist, 22 h.
Assay [11] can be described thus: qHTS assay to identify small molecule antagonists of the estrogen receptor alpha (ER-alpha) signaling pathway using the BG1 cell line (AID 743080; calls by dose curve;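 note: BG1 cells stimulated with 17beta-estradiol alongside compound; nearly all actives have a fitted effect of over 25% in size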). The method in brief: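 Readout is ONE-Glo luminescence, taken 30 min at room temperature after reagent addition, preceded by a CellTiter-Fluor viability read; BG1-Luc-4E2 cells had received compound and 17beta-estradiol for 21.5 h at 37 C.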

Assay [12] is described as follows: qHTS assay to identify small molecule antagonists of the estrogen receptor alpha (ER-alpha) signaling pathway using the BG1 cell line - cell viability counter screen (AID 743081).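 Note: compound given together with 17beta-estradiol as the ER stimulus; nearly all actives have a fitted effect of over 45% in size.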 Note: potency is the fitted concentration of half-maximal effect.
The target in another assay is Aromatase (Homo sapiens) (UniProt P11511). Description: qHTS assay to identify aromatase inhibitors (AID 743083). Note: nearly all actives have a fitted effect of over 55% in size. Note: potency is the fitted concentration of half-maximal effect.
Aromatase (Homo sapiens), sequence (P11511 whole entry, looked up): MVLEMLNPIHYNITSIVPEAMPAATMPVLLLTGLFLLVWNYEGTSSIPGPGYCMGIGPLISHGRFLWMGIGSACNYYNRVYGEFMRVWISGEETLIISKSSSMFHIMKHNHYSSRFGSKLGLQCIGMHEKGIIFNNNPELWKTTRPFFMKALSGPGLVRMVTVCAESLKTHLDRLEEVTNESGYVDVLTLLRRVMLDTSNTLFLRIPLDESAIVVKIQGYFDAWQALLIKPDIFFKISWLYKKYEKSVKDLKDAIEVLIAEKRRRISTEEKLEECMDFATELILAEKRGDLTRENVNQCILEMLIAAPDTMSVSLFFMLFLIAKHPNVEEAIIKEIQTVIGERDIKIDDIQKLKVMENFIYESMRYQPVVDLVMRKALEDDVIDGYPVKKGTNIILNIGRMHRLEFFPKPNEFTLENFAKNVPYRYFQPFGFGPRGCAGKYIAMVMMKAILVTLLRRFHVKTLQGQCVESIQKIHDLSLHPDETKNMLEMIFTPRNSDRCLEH
Assay [13] can be described thus: qHTS assay to identify aromatase inhibitors - cell viability counter screen (AID 743084).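 Note: cells stimulated with testosterone during compound exposure; nearly all actives have a fitted effect of over 55% in size.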 Note: potency is the fitted concentration of half-maximal effect.
A short description of assay [14]: qHTS assay for identifying genotoxic compounds that show differential cytotoxicity against isogenic chicken DT40 cell lines with known DNA damage response pathways - Rev3 mutant cell line (AID 743014). Note: nearly all actives have a fitted effect of over 55% in size. Note: potency is the fitted concentration of half-maximal effect.
A short description of assay [15]: qHTS assay for identifying genotoxic compounds that show differential cytotoxicity against isogenic chicken DT40 cell lines with known DNA damage response pathways - Rad54/Ku70 mutant cell line (AID 743015). Note: nearly all actives have a fitted effect of over 60% in size. Note: potency is the fitted concentration of half-maximal effect.
A short description of assay [16]: qHTS assay to identify small molecule antagonists of the thyroid receptor (TR) signaling pathway - cell viability counter screen (AID 743064). Note: nearly all actives have a fitted effect of over 50% in size. Note: potency is the fitted concentration of half-maximal effect. In short, it runs like this: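 GH3.TRE-Luc rat pituitary cells dosed after 4 hr plating, co-stimulated with T3 at 1 nM final, incubated 23.5 h at 37 C. Viability measured in the same wells by CellTiter-Fluor fluorescence after 30 min further at 37 C.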

Assay [17] has as its target Androgen receptor (Homo sapiens) (UniProt P10275). In words: qHTS assay to identify small molecule agonists of the androgen receptor (AR) signaling pathway using the MDA cell line (AID 743040; note: nearly all actives have a fitted effect of over 20% in size; note: potency is the fitted concentration of half-maximal effect). The method in brief: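 Human breast carcinoma MDA-kb2 reporter cells (MMTV-luc, AR/GR elements) were treated for 16 h at 37C in 0% CO2 following a 5 h settling period. Signal was quantified by ONE-Glo luminescence.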

Assay [18] shares this target. Description: qHTS assay to identify small molecule antagonists of the androgen receptor (AR) signaling pathway using the MDA cell line (AID 743042; note: nearly all actives have a fitted effect of over 55% in size; note: potency is the fitted concentration of half-maximal effect). The method in brief:
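MDA-kb2 breast carcinoma cells carrying MMTV-luciferase (AR/GR responsive) were co-treated with compounds and the agonist R1881 for 16 h at 37C. Inhibition read as ONE-Glo luminescence; CellTiter-Fluor fluorescence measured in parallel for cytotoxicity.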
% is set by controls: 0 for no effect and ±100 for the full control effect.

Androgen receptor (Homo sapiens), sequence (P10275 whole entry, looked up): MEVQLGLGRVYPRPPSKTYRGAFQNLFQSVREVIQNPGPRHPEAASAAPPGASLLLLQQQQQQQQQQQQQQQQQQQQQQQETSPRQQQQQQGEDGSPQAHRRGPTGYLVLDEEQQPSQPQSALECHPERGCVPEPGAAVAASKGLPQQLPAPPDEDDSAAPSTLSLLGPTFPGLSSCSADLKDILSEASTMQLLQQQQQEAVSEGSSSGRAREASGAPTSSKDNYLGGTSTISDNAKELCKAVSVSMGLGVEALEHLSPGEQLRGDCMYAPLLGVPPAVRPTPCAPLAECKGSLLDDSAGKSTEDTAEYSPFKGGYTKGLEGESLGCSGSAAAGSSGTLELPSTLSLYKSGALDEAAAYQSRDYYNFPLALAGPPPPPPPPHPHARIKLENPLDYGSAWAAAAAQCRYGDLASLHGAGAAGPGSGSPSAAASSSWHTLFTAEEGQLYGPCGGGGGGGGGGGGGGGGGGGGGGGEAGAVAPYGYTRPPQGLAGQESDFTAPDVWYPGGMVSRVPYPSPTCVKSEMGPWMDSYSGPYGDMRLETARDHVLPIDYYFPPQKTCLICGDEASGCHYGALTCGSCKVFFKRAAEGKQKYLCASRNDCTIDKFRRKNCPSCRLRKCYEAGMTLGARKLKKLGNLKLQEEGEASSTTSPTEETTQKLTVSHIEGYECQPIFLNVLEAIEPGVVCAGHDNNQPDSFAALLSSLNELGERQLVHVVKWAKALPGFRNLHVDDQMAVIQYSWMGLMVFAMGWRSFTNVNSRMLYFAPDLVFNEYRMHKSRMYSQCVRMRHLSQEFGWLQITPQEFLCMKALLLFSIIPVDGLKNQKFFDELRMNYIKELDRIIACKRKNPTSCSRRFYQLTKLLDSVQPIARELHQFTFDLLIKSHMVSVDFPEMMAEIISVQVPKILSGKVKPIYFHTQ

As for `O=C(c1ccc(O)cc1O)c1ccc(O)cc1O`, the Potency result in assay [1], in assay [2], in [3], in assay [4], in [6] and in assay [7] was “inactive” throughout. Further, the Potency entry (in assay [8]; in assay [11]; in assay [12]; with Aromatase (Homo sapiens); in assay [13]) was “inactive” in each case. Moreover, the Potency is 30.7 µM (active) and 54.5 µM (active) in [5]; 11 µM [inconclusive] (active) and 9.77 µM [inconclusive] (active) in assay [9]; 4.33 µM (active) and 15.4 µM (active) in [10].

As for `O=C(O)c1cc(O)c2c(c1)C(=O)c1cccc(O)c1C2=O`, the Potency entry in assay [1], in [14], in assay [15], in assay [3], in assay [4] and in assay [16] was “inactive” each time. Besides, the Potency entry in assay [5], in assay [6], in assay [7], in [8], in assay [9] and in assay [11] was “inactive” each time. The Potency entry (with Aromatase (Homo sapiens); in assay [13]) was “inactive” each time. The Potency in assay [10] is 39.7 µM (active).

As to `C[C@@H]1C[C@H]2[C@@H]3CCC4=CC(=O)C=C[C@]4(C)[C@@]3(Cl)[C@@H](O)C[C@]2(C)[C@@]1(OC(=O)c1ccco1)C(=O)CCl`, the Potency entry in assay [1], in assay [3], in assay [4], in [18], in assay [6] and in assay [8] was “inactive” each time. Further, the Potency entry (in assay [12]; with Aromatase (Homo sapiens); in assay [13]) was “inactive” each time. The Potency in assay [2] is 12.7 µM (active); in assay [17], 0.0009 µM (active).

On to `Oc1ccc(Cl)cc1Sc1cc(Cl)ccc1O`, for which the Potency in assay [1] was 16.9 µM (active) and 19.5 µM (active); in [14], 11.9 µM (active) and 19.3 µM (active); in assay [15] it was 16.8 µM (active) and 24.3 µM (active); in assay [3], 21.3 µM (active) and 13.8 µM (active); in assay [4] it was 29.8 µM (active) and 61 µM (active); in [16], 11.9 µM (active) and 7.68 µM (active). Also, the Potency was 5.96 µM (active) and 2.73 µM (active) in assay [5]; 19 µM (active) and 38.8 µM (active) in assay [8]; 26.6 µM (active) and 27.3 µM (active) with Aromatase (Homo sapiens). The Potency entry in assay [6], in assay [9], in [11] and in [12] was “inactive” each time.

Regarding `C[n+]1ccn(Cc2ccccc2)c1`, the Potency entry in [1], in assay [2], in assay [3], in assay [4], in [16] and in assay [5] was “inactive” throughout. In addition, the Potency entry (in assay [6]; in assay [7]; in assay [9]; in [12]; with Aromatase (Homo sapiens)) was “inactive” each time.

For the compound `CCC(C)(C)C1CCCCC1OC(C)=O` (stereo not drawn), the Potency entry in assay [1], in assay [2], in assay [15], in assay [3], in assay [4] and in assay [16] was “inactive” each time. The Potency entry in assay [5], in assay [6], in assay [7], in assay [8], in [9] and in [11] was “inactive” throughout. Besides, the Potency entry (in assay [12]; with Aromatase (Homo sapiens); in assay [13]) was “inactive” throughout. Also, the activation in assay [10] (at 70.3 µM (top of the series)) was 7.91% (inactive).

Regarding `CCN(Cc1cccnc1)C(=O)c1cccc(Cl)c1[C@]1(C)C(=O)N(Cc2ccc(OC)cc2OC)c2ccc(Cl)cc21`, the Potency result in [1], in [6] and in assay [8] was “inactive” throughout. Also, the Potency was 5.09 µM (active) in assay [2]; 7.19 µM (active) in assay [14]; 5.09 µM (active) in [15]; 12.8 µM (active) in [18]; 2.55 µM (active) in assay [5]; 16.1 µM (active) with Aromatase (Homo sapiens). Moreover, the Potency in assay [13] is 16.1 µM (active).

As for `CCCCN1C(=O)[C@@H]([C@H](O)C2CCCCC2)NC(=O)C12CCN(Cc1ccc(Oc3ccc(C(=O)O)cc3)cc1)CC2`, the Potency result (in assay [1]; in [7]; in [8]; in assay [9]; in assay [12]; in the assay with Aromatase (Homo sapiens)) was “inactive” in each case. Moreover, the Potency result in assay [13] is “inactive”. The Potency in assay [2] is 61.1 µM (active); in assay [15], 15.4 µM (active); in [5], 61.1 µM (active).

For `Fc1ccc(C(c2ccc(F)cc2)N2CCN(C/C=C/c3ccccc3)CC2)cc1`, the Potency entry in assay [1], in assay [4], in assay [8], in assay [9], in assay [11] and in assay [12] was “inactive” throughout. Besides, the Potency result (with Aromatase (Homo sapiens); in assay [13]) was “inactive” in each case. Besides, the Potency in [2] was 10.6 µM (active); in [14] it was 13.3 µM (active); in assay [15], 11.9 µM (active). Besides, the activation in assay [10] (at 70.3 µM (top of the series)) is -22.9% (inactive).

For the compound `COc1c(C)c2c(c(O)c1C/C=C(\C)CCC(=O)O)C(=O)OC2`, the Potency entry (in assay [1]; in assay [6]; in [8]; in [12]; with Aromatase (Homo sapiens)) was “inactive” throughout. Besides, the Potency is 0.16 µM (active) in [2]; 0.16 µM (active) in assay [14]; 0.202 µM (active) in assay [15]; 0.717 µM (active) in assay [16]; 0.507 µM (active) in assay [5]; 0.512 µM [inconclusive] (active) in assay [7].

`CC/C(=C(\c1ccc(O)cc1)c1ccc(OCCN(C)C)cc1)c1ccccc1`: the Potency in assay [1] was 24.6 µM (active); in assay [14], 0.434 µM (active); in [15] it was 1.09 µM (active); in assay [3], 15.5 µM (active); in assay [5] it was 12.2 µM (active); in [8], 39 µM (active). Further, the Potency in [12] was 68.7 µM (active); with Aromatase (Homo sapiens), 0.0217 µM (active); in assay [13] it was 48.7 µM (active). Also, the Potency result in assay [17], in assay [4] and in assay [6] was “inactive” each time.

For the compound `CC1=NC(C)OC1C` (stereo not drawn), the Potency result in [1], in assay [14], in [15], in assay [3], in assay [17] and in assay [4] was “inactive” each time. For the same compound, the Potency result in [16], in [5], in assay [6], in [8], in assay [9] and in assay [11] was “inactive” throughout. Further, the Potency entry (in assay [12]; in the assay with Aromatase (Homo sapiens); in [13]) was “inactive” throughout.

Regarding `CCCCCCCCNC(C)C(O)c1ccc(SC(C)C)cc1` (stereo not drawn), the Potency in assay [1] was 10.7 µM (active); in assay [14], 1.68 µM (active); in [15], 1.68 µM (active); in assay [3], 21.3 µM (active); in assay [16], 5.31 µM (active); in [5], 5.96 µM (active). The Potency in assay [8] is 9.52 µM (active); in the assay with Aromatase (Homo sapiens) it was 29.8 µM (active). Besides, the Potency result in assay [17] and in assay [18] was “inactive” in each case.

For `O=c1cccccc1O`, the Potency result in assay [1], in [4], in assay [6], in assay [7], in assay [8] and in [9] was “inactive” each time. Further, in assay [12], the Potency entry was “inactive”. For the same compound, the Potency was 27.8 µM (active) in assay [14]; 55.5 µM (active) in assay [15]; 44.5 µM (active) in assay [3]; 19.7 µM (active) in [16]; 17.6 µM (active) in assay [5]. In assay [10] (at 95 µM (top of the series)), the activation was -8.54% (inactive).
